Source: ChEMBL document CHEMBL1157539, “Thousands of chemical starting points for antimalarial lead identification” (Nature, 2010)

Test system: Plasmodium falciparum
Assay: GSK_TCMDC: Inhibition of Plasmodium falciparum Dd2 in whole red blood cells, using parasite LDH activity as an index of growth. Test compounds present at 2uM
Format: functional

| SMILES | Inhibition [%] |
| --- | --- |
| c1cncc(CNc2ncc(-c3ccsc3)c(-c3nccs3)n2)c1 | 63 |
| CC(C)CCn1c(Sc2ccc(C#N)c([N+](=O)[O-])c2)nnc1-c1ccccc1Cl | 38 |
| NS(=O)(=O)c1ccc(Nc2nccc(-c3c(-c4cccc(NC(=O)c5c(F)cccc5F)c4)nn4ccccc34)n2)cc1 | 89 |
| Br.C=CCN1Cc2c(O)cccc2C(c2ccc(O)c(O)c2)C1 (centres undefined) | 6 |
| O=C(Nc1ccc(C(=O)N(Cc2ccc3c(c2)OCO3)C2CCCC2)cc1)c1cccs1 | 95 |
| Fc1ccc2[nH]c(-c3ccc(-c4ccc(CNCCc5ccncc5)cc4)cc3)nc2c1.O=C(O)C(F)(F)F | 97 |
| Cn1cncc1C(=O)Nc1cccc(-c2cccc(-c3nc4cc(C(F)(F)F)ccc4[nH]3)c2)c1 | 99 |
| O=C(/C=C/c1ccc(Cl)c(Cl)c1)NCCCCCN1CCC(c2n[nH]c(-c3ccccc3)c2Br)CC1 | 23 |
| O=C(NCC1CCN(Cc2ccc(F)cc2)C1)c1cc(-c2cccc(C(F)(F)F)c2)cs1.O=C(O)C(F)(F)F (centres undefined) | 18 |

Test system: HepG2
Assay: GSK_TCMDC: Percent inhibition of human HepG2 cell line. Test compounds present at 10uM.
Format: functional

| SMILES | Inhibition [%] |
| --- | --- |
| Cc1ccc(NC(=S)NC2CCN(CCCCCNC(=O)/C=C/c3ccc(Cl)c(Cl)c3)CC2)cc1Cl | 45 |
| Cc1cc(NC(=O)c2ccsc2)ccc1OC1CCN(Cc2ccc(F)cc2)CC1.O=C(O)C(F)(F)F | 9 |
| Cc1cccc2nc(-c3ccc(-c4cccc(CN5CCN(c6ccncc6)CC5)c4)cc3)[nH]c12.O=C(O)C(F)(F)F | 50 |
| CC(C)C1=C[C@H]2C[C@]3(C4OCCO4)[C@@H]4CC[C@@H](C)[C@H]4C[C@@]2(COCc2cccc(C#N)c2)[C@]13C(=O)OC(c1ccccc1)c1ccccc1 | 0 |
| CC(C)N1CCC(NC(=O)N2CCCN(c3ncnc4cc(-c5ccc(Cl)cc5)sc34)CC2)CC1.O=C(O)C(F)(F)F | 6 |
| CCc1ccccc1N1CCN(CCCC(=O)c2ccc(NC(=O)c3ccc(Cl)cc3)cc2)CC1 | 17 |
| O=C(NC1CC1)c1ccc(N2CCCC(COc3ccccc3F)C2)nc1 (centres undefined) | 8 |
| CN(C)CCN(C)Cc1ccc(-c2ccc3c(Nc4ccc(Oc5ccccn5)cc4)ccnc3c2)o1 | 16 |
| CCC1CN2CCc3c([nH]c4ccccc34)[C@@H]2C[C@@H]1CC1NCCc2cc(OC)c(OC)cc21.Cl (some centres undefined) | 33 |
| CC(C)(CNC(=O)/C=C/c1ccc(Cl)c(Cl)c1)CNc1cc(=O)c2ccccc2[nH]1 | 0 |
| CN(C)c1ccc(C(c2ccc(N(C)C)cc2)c2cc([N+](=O)[O-])ccc2Cl)cc1 | 0 |
| COc1cccc(Nc2nc(C)cc(NC3CCN(Cc4ccccc4)CC3)n2)c1 | 15 |
| Cc1cc(-c2nc3cncc(-c4cccc(CN5CCCC5Cc5cccnc5)c4)c3n2C)nn1C.O=C(O)C(F)(F)F (centres undefined) | 0 |
| COc1cc(-c2ccccc2)ccc1C(=O)Nc1ccc2c(c1)N(C)CCC2 | 15 |
| Br.c1cc(Nc2nc(-c3ccc(-c4csc(Nc5ccncc5)n4)cc3)cs2)ccn1 | 91 |
| COc1cc2c(cc1OC)-c1cc(=Nc3c(C)cc(C)cc3C)n(C)c(=O)n1CC2.Cl | 14 |
| COc1ccc(C2C(C(=O)Nc3cc(OC)c(OC)c(OC)c3)c3cc(OC)c(OC)cc3C(=O)N2C)cc1 (centres undefined) | 9 |
| O=C(NCCN1CCCCC1)c1ccc(CNC(=O)c2ccc(O)c(-c3cccc(C(F)(F)F)c3)c2)cc1 | 3 |
| Cl.N=C(N)c1ccc(-c2cc3ccc(C(=N)N)cc3[nH]2)cc1 | 18 |
| Clc1ccc(Cl)c2[nH]c(CNCCCNc3nc4ccccc4[nH]3)cc12 | 88 |

| SMILES | Inhibition [%] |
| --- | --- |
| Cc1noc(C)c1-c1cccc(CNCc2ccc(-c3ccc(-c4nc5ccccc5[nH]4)s3)cc2)c1.O=C(O)C(F)(F)F | 41 |
| O=C(c1ccc(Cl)cc1)N1CCCC(C(=O)N(Cc2nnc(-c3ccccc3Cl)o2)C2CC2)C1 (centres undefined) | 10 |
| Cc1ccc2nc(-c3ccc(/C=C/C(=O)NC4CCN(Cc5ccccc5)CC4)cc3)[nH]c2c1C | 22 |
| Cl.NC(=O)c1cccc(Nc2nccc(Nc3ccc(Oc4c(Cl)cccc4Cl)c(Cl)c3)n2)c1 | 2 |
| Cc1cccc2nc(-c3ccc(-c4cccc(NC(=O)c5cncn5C)c4)s3)[nH]c12 | 13 |
| N#Cc1ccc(-c2cnc3ccc(NCCc4cccnc4)nn23)cc1 | 27 |
| NC(=O)c1cccc(C(=O)Nc2cccc(-c3cccc(-c4nc5ccccc5[nH]4)c3)c2)c1 | 32 |
| NCc1ccc(CNCc2cccc(-c3cccc(-c4nc5cc(F)ccc5[nH]4)c3)c2)cc1.O=C(O)C(F)(F)F | 15 |
| COc1ccc(CC(=O)Nc2ccc(Nc3nc(C)cc(N4CCCC4)n3)cc2)cc1 | 56 |
| CC(=O)Nc1cccc(/C=C/C(=O)N2CCC(N3CCCCC3)CC2)c1 | 1 |
| Clc1ccc(-c2nc3cc(-c4ccc5nc(-c6ccc(Cl)cc6)[nH]c5c4)ccc3[nH]2)cc1 | 59 |
| c1cncc(CNc2ncc(-c3ccsc3)c(-c3nccs3)n2)c1 | 0 |
| CC(C)CCn1c(Sc2ccc(C#N)c([N+](=O)[O-])c2)nnc1-c1ccccc1Cl | 20 |
| NS(=O)(=O)c1ccc(Nc2nccc(-c3c(-c4cccc(NC(=O)c5c(F)cccc5F)c4)nn4ccccc34)n2)cc1 | 83 |
| Br.C=CCN1Cc2c(O)cccc2C(c2ccc(O)c(O)c2)C1 (centres undefined) | 0 |
| O=C(Nc1ccc(C(=O)N(Cc2ccc3c(c2)OCO3)C2CCCC2)cc1)c1cccs1 | 14 |
| Fc1ccc2[nH]c(-c3ccc(-c4ccc(CNCCc5ccncc5)cc4)cc3)nc2c1.O=C(O)C(F)(F)F | 23 |
| Cn1cncc1C(=O)Nc1cccc(-c2cccc(-c3nc4cc(C(F)(F)F)ccc4[nH]3)c2)c1 | 38 |
| O=C(/C=C/c1ccc(Cl)c(Cl)c1)NCCCCCN1CCC(c2n[nH]c(-c3ccccc3)c2Br)CC1 | 100 |
| O=C(NCC1CCN(Cc2ccc(F)cc2)C1)c1cc(-c2cccc(C(F)(F)F)c2)cs1.O=C(O)C(F)(F)F (centres undefined) | 38 |
